ID4 binder – binders of human ID4 protein; small molecule microarray, Flag-ID4 binding, fluorescence F/B; calls only; P47928; AID 624137; 31,000 compounds, 1.2% hits; call rule not given here;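 also: a binder raises fluorescence above local background on the spot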
Target sequence (P47928 whole entry, looked up): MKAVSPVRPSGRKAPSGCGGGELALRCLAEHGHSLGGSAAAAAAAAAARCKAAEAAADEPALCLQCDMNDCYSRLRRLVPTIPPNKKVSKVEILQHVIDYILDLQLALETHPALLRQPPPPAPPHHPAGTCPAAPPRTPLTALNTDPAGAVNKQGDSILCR
p53 PUMA act – restores mutant p53 pathway signaling in SW480 cells. SW480 PUMA-promoter luciferase, p53 mutant reactivation. 28,000 compounds, 1.5% hits. activation, % at 9.98 µM; in the data active = activation above about 52%
The depositor's hits bear a star; i = inactive; ? = inconclusive; . = no result given; + = active, no number. In the library only some 2.3% were active in any assay of this set; here they are far more common.

SMILES	ID4 binder	p53 PUMA act
COc1ccc(-c2cc(=O)c3c(O)cc(O)cc3o2)cc1	.	94.7*
COc1c2c(cc3oc(=O)ccc13)OC(C)(C)C=C2	i	.
CC(C)C[C@@H]1NC(=O)[C@H]2C[C@@H](C(=O)NCc3ccc(F)cc3)[C@@H](c3cccc(OCCO)c3)N2C1=O	i	.
CCN(CC)CCCCC1CCN(CC(=O)N2c3ccccc3C(=O)Nc3cccnc32)CC1	+	3.1
Cn1nnc2cc(NC(=O)NCc3ccco3)ccc21	i	17.8
COC(=O)C(CC#Cc1ccc2c(c1)[C@]1(C(=O)N2)[C@H](c2ccc(OCCO)cc2)N2[C@H](c3ccccc3)[C@H](c3ccccc3)OC(=O)[C@H]2[C@@H]1C(N)=O)C(=O)OC	i	.
COc1cc(C)c2c(=O)cc(-c3ccccc3)oc2c1	i	85.5*
N#CCCSc1nnc(-c2cccnc2)n1Cc1ccccc1	i	-12.1
Cc1cc(C)c(S(=O)(=O)N(C)CC(=O)Nc2ccc(Cl)cc2Cl)c(C)c1	i	-3.0
C[C@H](CO)N1C[C@H](C)[C@@H](CN(C)S(=O)(=O)c2ccc(Cl)cc2)Oc2ccc(NC(=O)NC3CCCCC3)cc2C1=O	+	-0.2
CC(=O)c1cccc(NC(=O)CSc2nc3ccc([N+](=O)[O-])cc3s2)c1	i	-7.9
O=C(NC(Cc1ccc(F)cc1)C(=O)O)c1ccccc1 (stereo unspecified)	i	-7.9
COc1cccc(NC(=O)CSc2nnc(-c3ccc(Cl)cc3)n2-c2ccc(F)cc2)c1	i	-39.2
CCOc1cccc2cc(C(=O)NCc3ccco3)c(=O)oc12	i	24.6
CN1CCN(Cc2c(O)ccc3c(=O)c(-c4ccc(Cl)cc4Cl)c(C(F)(F)F)oc23)CC1	i	-77.3
C[C@H]1CN([C@@H](C)CO)C(=O)c2cccc(NC(=O)c3cnccn3)c2O[C@@H]1CN(C)C(=O)NC1CCCCC1	i	7.5
COc1ccc2cc(C(=O)NCc3ccco3)c(=O)oc2c1	i	74.3*
O=C(CCN1C(=O)c2ccccc2C1=O)Nc1cccc(O)c1	i	18.6
CNC[C@H]1Oc2ccc(NC(=O)Cc3ccccc3)cc2CC(=O)N([C@H](C)CO)C[C@@H]1C	+	-5.5
COc1ccc(S(=O)(=O)N(C)C[C@@H]2Oc3ccc(NC(=O)CCCN(C)C)cc3C(=O)N([C@H](C)CO)C[C@@H]2C)cc1	i	2.5
COC(=O)[C@@H]1C[C@@]23C=CC[N+]4([O-])CC[C@@]5(c6ccccc6N[C@@]15C2C)[C@H]34 (stereo partly specified)	.	-10.5
CC(=O)c1ccc(NC(=O)CSc2nc(O)c(-c3ccccc3)c(=O)[nH]2)cc1	i	28.6
CCC(=O)N(C)C[C@@H]1Oc2ncc(-c3ccccc3F)cc2C(=O)N([C@@H](C)CO)C[C@@H]1C	i	.
O=C(Nc1ccccc1C(=O)OCc1cccc(C(=O)c2ccccc2)c1)c1ccccc1	i	6.0
CC(=O)c1cccc(-n2c(CCC(=O)O)ccc2-c2ccc(C)cc2)c1	+	10.7
SMILES	ID4 binder	p53 PUMA act
CN1c2ccccc2Oc2nnc(N3CCN(c4ccccc4)CC3)cc21	i	95.0*
O=C(CN1C(=O)S/C(=C\C=C\c2ccccc2)C1=O)Nc1cccc(O)c1	i	59.2*
Cc1ccc(NC(=O)COc2ccc(Br)cc2C)c([N+](=O)[O-])c1	i	45.3
Cc1ccc(Cl)c(OCC(O)Cn2cnc3ccccc32)c1 (stereo unspecified)	i	?
COc1cc(CO)ccc1OCC(=O)Nc1ccccc1F	i	64.4*
Cc1cccc(NC(=O)c2cc(NC(=O)CCC(=O)O)ccc2N2CCOCC2)c1	+	-12.3
COc1ccc(S(=O)(=O)N(C)C[C@H]2Oc3ccc(NC(=O)CCCN(C)C)cc3C(=O)N([C@H](C)CO)C[C@@H]2C)cc1	+	-12.2
CN1CCN(C2=Cc3ccccc3Oc3ccc(Cl)cc32)CC1	i	.
COc1ccc(-c2csc3ncn(CC(=O)Nc4sc5c(c4C#N)CCC5)c(=O)c23)cc1OC	+	-7.8
COc1cc(Cl)c(C)cc1NC(=O)CSc1nnc(-c2ccncc2)n1C	i	-5.8
Cn1c(SCC(=O)Nc2ccnc3ccccc23)nnc1-c1ccncc1	+	-27.8
COc1ccc(-c2csc3ncn(CC(N)=O)c(=O)c23)cc1OC	i	11.9
Cc1ccc(N2CC(C(=O)Nc3ccc(S(=O)(=O)NCC4CCCO4)cc3)CC2=O)cc1 (stereo unspecified)	+	1.1
COC(=O)c1cc(-c2ccccc2)sc1NC(=S)Nc1cn(C)nc1C	+	5.5
COc1ccc(Cl)cc1NC(=O)C(C)N(c1ccc(C)cc1)S(C)(=O)=O (stereo unspecified)	i	1.7
C[C@H](CO)N1C[C@H](C)[C@@H](CN(C)C(=O)Nc2ccc3c(c2)OCO3)Oc2ncc(-c3cccnc3)cc2C1=O	i	10.6
COc1ccc(-c2cc(=O)c3c(O)cc(O[C@@H]4O[C@H](C(=O)O)[C@@H](O)[C@H](O)[C@H]4O)cc3o2)cc1	i	.
Cn1c(SCC(=O)Nc2ccccc2C(F)(F)F)nnc1-c1ccc(F)cc1	i	9.1
COc1ccc(CN(C)C[C@@H]2Oc3ccc(NC(=O)Cc4cn(C)c5ccccc45)cc3C(=O)N([C@@H](C)CO)C[C@@H]2C)cc1	+	-8.5
Cc1cccc(NC(=O)c2cc(NC(=O)C3CCCCC3C(=O)O)ccc2N2CCCCC2)c1 (stereo unspecified)	i	-15.7
Cc1ccc(NC(=O)COc2ccc(Cl)cc2Br)c([N+](=O)[O-])c1	i	14.1
CS(=O)(=O)Nc1ccc(S(=O)(=O)NCC2CCCO2)cc1 (stereo unspecified)	i	-4.3
O=C(COc1ccc(Cl)cc1CO)Nc1ccccc1F	i	127.5*
CS(=O)(=O)N1CCN(C(=S)NCc2ccco2)CC1	i	14.3
CS(=O)(=O)N(CC(=O)Nc1ccccc1Sc1ccccc1)c1ccc(Cl)c(Cl)c1	i	-20.3
SMILES	ID4 binder	p53 PUMA act
C[C@@H](NC(=O)N(C)C[C@@H]1OCc2ccccc2-c2c(n(C)c3ccccc23)C(=O)N([C@@H](C)CO)C[C@@H]1C)c1ccccc1	.	0.7
O=C(Nc1cccc(Cn2cccn2)c1)c1cc(-c2cccnc2)nc2ccc(Cl)cc12	i	-5.7
COc1cc(NC(=O)COc2ccc([N+](=O)[O-])cc2)cc(OC)c1	i	-1.4
O=C(CSc1nnnn1-c1ccccc1)Nc1ccc(Cl)c(C(=O)O)c1	+	3.4
COc1ccc(C(=O)NCC(=O)Nc2cccc(C(F)(F)F)c2)cc1	i	-7.7
Cc1ccc(OCC(=O)Nc2ccc(C)cc2[N+](=O)[O-])c(C)c1	i	88.8*

Screening data: PubChem BioAssay, Broad Institute
